Records with an inconclusive call do not appear. Where a call stands in place of a potency, no number is given. Active and inactive are the calls of the source. The call rests on the fitted dose curve; in most records, active means well fitted inhibition curve with a large enough effect; inconclusive means small, poorly fitted or top-dose-only effect; inactive means flat fitted curve, though single readings scatter.
Legend:
Experiment in all cases: qHTS profiling for inhibitors of Plasmodium falciparum proliferation (AID 504749); further: nearly all actives have a fitted effect of over 60% in size
Settings in all cases: P. falciparum in erythrocytes, SYBR Green DNA, 72 h; series mostly up to 28.7 µM
CP286 = tested on: CP286
Procedure, shortened: (§1)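 Each compound contacts P. falciparum-infected red blood cells for 72 h at 37 C; lysis buffer (Tris, EDTA, saponin, Triton X, SYBR Green I) is added and fluorescence measured next morning; values normalized to controls.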

CP291 = tested on: CP291
Procedure, shortened: as §1

CP297 = tested on: CP297
Procedure, shortened: as §1

CP305 = tested on: CP305
Procedure, shortened: as §1

CP315 = tested on: CP315
Procedure, shortened: as §1

CP325 = tested on: CP325
Procedure, shortened: as §1

CP329 = tested on: CP329
Procedure, shortened: as §1

CP335 = tested on: CP335
Procedure, shortened: as §1

DFO2036 = tested on: DFO2036
Procedure, shortened: as §1

DIV14 = tested on: DIV14
Procedure, shortened: as §1

DIV17 = tested on: DIV17
Procedure, shortened: as §1

Dd2 = tested on: Dd2
Procedure, shortened: as §1

ECU = tested on: ECU
Procedure, shortened: as §1

FAB9 = tested on: FAB9
Procedure, shortened: as §1

GB4 = tested on: GB4
Procedure, shortened: as §1

HB3 = tested on: HB3
Procedure, shortened: as §1

ICS = tested on: ICS
Procedure, shortened: as §1

JCK = tested on: JCK
Procedure, shortened: as §1

N140 = tested on: N140
Procedure, shortened: as §1

DIV30 = tested on: DIV30
Procedure, shortened: as §1
Potency means the concentration at half of the fitted maximal effect.

SMILES	Potency (CP286)	Potency (CP291)	Potency (CP297)	Potency (CP305)	Potency (CP315)	Potency (CP325)	Potency (CP329)	Potency (CP335)	Potency (DFO2036)	Potency (DIV14)	Potency (DIV17)	Potency (Dd2)	Potency (ECU)	outcome (FAB9)	Potency (GB4)	Potency (HB3)	Potency (ICS)	outcome (JCK)	Potency (N140)	Potency (DIV30)
COc1ccnc(CS(=O)c2nc3ccc(OC(F)F)cc3[nH]2)c1OC (stereo not drawn)	inactive	inactive	inactive	inactive	inactive	inactive	inactive	inactive	inactive	inactive	inactive	inactive	inactive	inactive	inactive	inactive	inactive	inactive	inactive	–
NS(=O)(=O)c1cc(Cl)c(Cl)c(S(N)(=O)=O)c1	inactive	inactive	inactive	inactive	inactive	inactive	inactive	inactive	inactive	inactive	inactive	inactive	inactive	inactive	inactive	inactive	inactive	inactive	inactive	inactive
Fc1ccc(C(c2ccc(F)cc2)N2CCN(CC=Cc3ccccc3)CC2)cc1	–	–	–	13.5 µM (active)	–	–	–	15.1 µM (active)	–	12 µM (active)	13.5 µM (active)	–	–	–	16.9 µM (active)	–	–	–	–	16.9 µM (active)
N#CC(c1ccc(Cl)cc1)c1c(Cl)cc(-n2ncc(=O)[nH]c2=O)cc1Cl (stereo not drawn)	inactive	inactive	inactive	inactive	inactive	inactive	inactive	inactive	inactive	–	–	inactive	inactive	inactive	inactive	inactive	–	inactive	inactive	inactive
COc1cc2c(cc1OC)CC(=O)N(CCCN(C)C[C@H]1Cc3cc(OC)c(OC)cc31)CC2	inactive	inactive	inactive	inactive	inactive	inactive	inactive	inactive	inactive	–	–	inactive	inactive	inactive	inactive	inactive	–	inactive	inactive	–
O=C1C(CCC(O)c2ccc(F)cc2)C(c2ccc(O)cc2)N1c1ccc(F)cc1 (stereo not drawn)	inactive	inactive	inactive	inactive	inactive	inactive	inactive	inactive	inactive	inactive	inactive	inactive	inactive	inactive	inactive	inactive	inactive	inactive	inactive	inactive
CN1CCN2c3ncccc3Cc3ccccc3C2C1 (stereo not drawn)	inactive	–	inactive	inactive	inactive	inactive	inactive	–	inactive	–	–	–	inactive	inactive	–	inactive	11.2 µM (active)	inactive	–	inactive
N#Cc1c(N(CC(=O)O)CC(=O)O)sc(C(=O)O)c1CC(=O)O	inactive	inactive	inactive	inactive	inactive	inactive	inactive	inactive	inactive	inactive	inactive	inactive	inactive	inactive	inactive	inactive	inactive	inactive	inactive	inactive
Clc1ccc(COC(Cn2ccnc2)c2ccc(Cl)cc2Cl)c(Cl)c1 (stereo not drawn)	–	–	4.05 µM (active)	–	–	5.1 µM (active)	–	–	3.16 µM (active)	2.28 µM (active)	3.61 µM (active)	–	1.26 µM (active)	–	5.1 µM (active)	3.55 µM (active)	1 µM (active)	–	2.24 µM (active)	5.73 µM (active)
O=C(O)c1nc(=O)[nH]c(=O)[nH]1	inactive	inactive	inactive	inactive	–	inactive	inactive	–	inactive	inactive	inactive	inactive	inactive	inactive	inactive	inactive	inactive	inactive	inactive	inactive
COc1c(C)c2c(c(O)c1CC=C(C)CCC(=O)OCCN1CCOCC1)C(=O)OC2	7.08 µM (active)	8.49 µM (active)	12 µM (active)	10.7 µM (active)	13.5 µM (active)	10.7 µM (active)	7.57 µM (active)	8.49 µM (active)	10 µM (active)	13.5 µM (active)	15.1 µM (active)	11.2 µM (active)	10 µM (active)	inactive	6.75 µM (active)	–	7.94 µM (active)	–	8.91 µM (active)	12 µM (active)
C=C1c2cccc(O)c2C(O)=C2C(=O)[C@@]3(O)C(O)=C(C(N)=O)C(=O)[C@@H](N(C)C)[C@@H]3[C@@H](O)[C@H]12	–	inactive	inactive	inactive	inactive	inactive	inactive	–	inactive	inactive	inactive	1.78 µM (active)	inactive	inactive	inactive	–	–	inactive	inactive	inactive
CS(=O)(=O)c1ccc(C2=C(c3ccccc3)C(=O)OC2)cc1	inactive	inactive	inactive	inactive	inactive	inactive	inactive	inactive	inactive	inactive	inactive	inactive	inactive	inactive	inactive	inactive	inactive	inactive	inactive	inactive
CC(C)CN(C[C@@H](O)[C@H](Cc1ccccc1)NC(=O)O[C@H]1CO[C@H]2OCC[C@H]21)S(=O)(=O)c1ccc(N)cc1	inactive	inactive	inactive	inactive	inactive	inactive	inactive	inactive	inactive	–	–	inactive	inactive	inactive	inactive	inactive	–	inactive	–	–
CN1CC(=O)N2C(Cc3c([nH]c4ccccc34)[C@H]2c2ccc3c(c2)OCO3)C1=O (stereo partly drawn)	inactive	inactive	inactive	inactive	inactive	inactive	inactive	inactive	inactive	–	–	inactive	inactive	inactive	inactive	inactive	–	inactive	inactive	inactive
Cc1cc2nc3c(=O)[nH]c(=O)nc-3n(CC(O)C(O)C(O)CO)c2cc1C (stereo not drawn)	inactive	inactive	inactive	inactive	inactive	inactive	inactive	inactive	inactive	–	–	inactive	inactive	inactive	–	inactive	inactive	inactive	inactive	inactive

Reference: PubChem BioAssay (NCATS)
